Assay outcomes as filed in PubChem BioAssay.
LRH-1 inv ag – LRH-1 (NR5A2) inverse agonists, primary screen, cell-based, luminescence, HEK293T, StAR-luciferase reporter; Nuclear receptor subfamily 5 group A member 2 (Homo sapiens), O00482; LRH-1 transfected, 24 h; inhibition, % at 3.6 µM; actives 0.13% (n = 360,000); AID 602396, 2012;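 active means inhibition above the mean inhibition of all tested compounds plus 3 SD, cut at about 73% in these data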;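 further: 0% = DMSO wells and 100% = reporter-only cells lacking LRH-1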
NCOA1 inh – SRC1 coactivator transcriptional activity inhibitors, primary screen, cell-based, luminescence. HEK293 GAL4-SRC1 luciferase reporter. inhibition, % at 3.6 µM. actives 0.12% (n = 360,000). AID 588354, 2011;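 active means inhibition above the campaign mean plus 3 SD, with each screening campaign given its own cutoff, cut at about 60% in these data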;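 further: 0% = DMSO treated cells and 100% = gossypol at 36 µM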
Efflux pump mplx – inhibitors of Candida efflux pumps in yeast, primary screen, S. cerevisiae, Nile Red, multiplex; S. cerevisiae Candida pump triplex; inhibition, % at 10 µM; actives 0.44% (n = 330,000); AID 485275, 2010;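 active means plate passing quality check with inhibition over a set limit, or well fluorescence over plate mean plus 4 SD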;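 further: Nile Red retained in pooled yeast measured as flow cytometry median fluorescence; 0% = buffer negative control and 100% = Enniatin B positive control; higher means more Nile Red kept so more efflux inhibition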
COUP-TFII inh – NR2F2 transcriptional activity inhibitors, primary screen, cell-based, luciferase reporter, HEK293T, luminescence; COUP transcription factor 2 (Homo sapiens), P24468; HEK293T NGFI-A luciferase reporter; inhibition, % at 8.6 µM; actives 0.7% (n = 370,000); AID 686940, 2013;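 active means inhibition above a per-plate cutoff, mean inhibition of test wells between control levels plus 3 SD, cut at about 38% in these data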;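 further: cells cotransfected with COUP-TFII expression vector driving the NGFI-A reporter; 0% = median of COUP-TF2 test wells and 100% = reporter-only cells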
NCOA3 inh – SRC3 coactivator transcriptional activity inhibitors, primary screen, cell-based, luminescence; Nuclear receptor coactivator 3 (Homo sapiens), Q9Y6Q9; HEK293 GAL4-SRC3 luciferase reporter; inhibition, % at 3.6 µM; actives 0.17% (n = 360,000); AID 588352, 2011;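 active means inhibition above a per-campaign cutoff, the mean of all compounds plus 3 SD, cut at about 60% in these data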;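 further: 0% = DMSO-treated cells and 100% = gossypol-treated cells at 36 µM; higher means less SRC3-driven luciferase light from the GAL4 reporter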
SRC2 inh – inhibition of GAL4-SRC2 driven luciferase reporter, primary screen, SRC2 inhibitor project, cell-based, luminescence; Nuclear receptor coactivator 2 (Homo sapiens), Q15596; HEK293 GAL4-SRC2 luciferase reporter; inhibition, % at 9 µM; actives 0.17% (n = 370,000);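 active means inhibition above the mean inhibition of all tested compounds plus 3 SD, set per campaign, cut at about 52% in these data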;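 further: 0% = DMSO treated cells and 100% = cells given Gossypol at 36 µM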
Target sequence (Q15596 whole entry, looked up, the tested form may be a part): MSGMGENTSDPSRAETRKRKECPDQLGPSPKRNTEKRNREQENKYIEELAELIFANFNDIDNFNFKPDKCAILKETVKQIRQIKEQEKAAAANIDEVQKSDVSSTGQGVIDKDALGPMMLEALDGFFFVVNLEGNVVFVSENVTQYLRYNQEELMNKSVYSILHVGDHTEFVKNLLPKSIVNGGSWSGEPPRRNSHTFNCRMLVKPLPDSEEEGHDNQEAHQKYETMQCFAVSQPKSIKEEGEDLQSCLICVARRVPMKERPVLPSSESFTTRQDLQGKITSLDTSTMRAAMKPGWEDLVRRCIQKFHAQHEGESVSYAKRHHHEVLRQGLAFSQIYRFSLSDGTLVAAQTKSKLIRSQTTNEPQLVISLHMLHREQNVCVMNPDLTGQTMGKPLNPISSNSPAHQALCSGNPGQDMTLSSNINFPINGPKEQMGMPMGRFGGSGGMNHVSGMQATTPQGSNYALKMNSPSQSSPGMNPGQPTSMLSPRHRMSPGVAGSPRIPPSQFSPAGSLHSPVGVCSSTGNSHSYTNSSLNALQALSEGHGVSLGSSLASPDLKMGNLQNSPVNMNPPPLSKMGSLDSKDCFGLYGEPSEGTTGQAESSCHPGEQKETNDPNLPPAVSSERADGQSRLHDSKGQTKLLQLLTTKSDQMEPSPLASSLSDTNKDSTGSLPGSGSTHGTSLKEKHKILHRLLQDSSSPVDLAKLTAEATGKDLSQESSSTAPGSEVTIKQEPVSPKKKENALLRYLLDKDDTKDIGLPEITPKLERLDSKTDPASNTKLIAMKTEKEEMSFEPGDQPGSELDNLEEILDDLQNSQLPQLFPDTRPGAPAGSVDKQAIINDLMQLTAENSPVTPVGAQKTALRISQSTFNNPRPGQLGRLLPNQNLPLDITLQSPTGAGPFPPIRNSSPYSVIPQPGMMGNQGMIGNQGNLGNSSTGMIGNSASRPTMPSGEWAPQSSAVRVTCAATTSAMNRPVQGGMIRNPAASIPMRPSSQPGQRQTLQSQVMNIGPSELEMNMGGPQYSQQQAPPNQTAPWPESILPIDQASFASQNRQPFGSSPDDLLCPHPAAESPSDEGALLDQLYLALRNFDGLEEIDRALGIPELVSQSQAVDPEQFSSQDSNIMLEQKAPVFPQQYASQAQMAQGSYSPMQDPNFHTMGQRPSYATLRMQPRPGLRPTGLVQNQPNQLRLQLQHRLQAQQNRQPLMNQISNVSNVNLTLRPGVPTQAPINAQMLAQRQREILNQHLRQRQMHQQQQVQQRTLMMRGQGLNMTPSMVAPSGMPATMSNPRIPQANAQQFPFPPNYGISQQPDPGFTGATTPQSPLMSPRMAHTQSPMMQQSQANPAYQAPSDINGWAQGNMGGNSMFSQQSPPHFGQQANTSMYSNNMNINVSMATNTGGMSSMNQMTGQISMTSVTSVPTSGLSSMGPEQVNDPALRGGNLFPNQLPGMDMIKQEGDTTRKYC
Yeast cmpd fluor – compound fluorescence in yeast efflux pump counter-screen; shares compounds with Efflux pump mplx; S. cerevisiae AD/pABC3, flow cytometry; fluorescence ratio to DMSO, % at 10 µM; actives 4% (n = 1,700); AID 588517;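 active means fluorescence ratio to DMSO above its plate's cutoff, the plate mean ratio plus 5 SD, cut at about 210% in these data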;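 further: unstained yeast with no Nile Red so the signal is compound autofluorescence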
Mdr1 pump inh – inhibitors of Candida albicans Mdr1 efflux, confirmation, flow cytometry, singleplex, Cherry Pick1 set | shares compounds with Efflux pump mplx | actives 1% (n = 1,700) | S. cerevisiae AD/CaMDR1, Nile Red efflux | inhibition, % at 10 µM; in the data active means inhibition above about 26%;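 further: 0% = DMSO vehicle and 100% = reference inhibitor; higher means more Nile Red retained so more efflux inhibition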
Cdr2 pump inh – inhibitors of Candida albicans Cdr2 efflux pump, confirmation, S. cerevisiae AD/CaCDR2, flow cytometry, cherry pick 1, singleplex | Nile Red retention | Nile Red retention ratio vs DMSO, % at 10 µM | shares compounds with Efflux pump mplx | actives 4% (n = 1,700) | AID 588520, 2011; in the data active means Nile Red retention ratio vs DMSO above about 190%;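 further: higher ratio means more blocking of Cdr2 efflux of the dye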
Cdr1 pump inh – inhibitors of Candida albicans Cdr1 efflux pump, confirmation, S. cerevisiae AD/CaCDR1, flow cytometry, cherry pick 1, singleplex; AID 588522, 2011; shares compounds with Efflux pump mplx; Nile Red efflux; actives 1% (n = 1,700); inhibition, % at 10 µM;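 active means inhibition above the screen-wide mean plus twice its standard deviation, cut at about 32% in these data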
Numbers without * were called inactive; nt = not tested or not shown. Most compounds without a hit are left out; they make up all but 1.2% or so of the library.

SMILES | LRH-1 inv ag | NCOA1 inh | Efflux pump mplx | COUP-TFII inh | NCOA3 inh | SRC2 inh | Yeast cmpd fluor | Mdr1 pump inh | Cdr2 pump inh | Cdr1 pump inh
COc1ccccc1CC(=O)Nc1cc(OC)c(NC(=O)c2ccccc2)cc1OC | 7.7 | 14.3 | 0.1 | 6.0 | -0.7 | -9.6 | nt | nt | nt | nt
COc1ccc(-c2nn(CCC#N)cc2C(=O)Nc2ccccn2)cc1OC | 3.8 | -23.5 | 0.1 | 20.6 | -4.9 | -15.1 | nt | nt | nt | nt
O=C(NCCCC1CCCC1)C1CCC(=O)N(Cc2ccc(Cl)cc2)C1 (centres undefined) | 5.4 | -25.8 | 6.4* | 8.2 | 14.5 | 0.2 | 98.3 | -0.1 | 97.5 | 0.0
Cc1nnc(SCc2nnc(-c3cccs3)o2)n1Cc1ccccc1 | 3.9 | -16.2 | 0.1 | 18.6 | 18.1 | -2.6 | nt | nt | nt | nt
O=C(NN1C(=O)C2C3CCC(O3)C2C1=O)c1ccc(Br)o1 (centres undefined) | 8.8 | -7.6 | 0.0 | -7.7 | 17.7 | -12.5 | nt | nt | nt | nt
CCOc1ccc(NC(=O)CN(C)C(=O)CCCc2nc3ccccc3c(=O)[nH]2)cc1OCC | -2.8 | 6.4 | 0.0 | 17.3 | 4.3 | -28.5 | nt | nt | nt | nt
CSc1cccc(NC(=O)CCCOc2ccc(Cl)cc2C)c1 | -15.1 | -0.4 | 0.0 | 5.6 | 0.6 | -0.5 | nt | nt | nt | nt
O=C(Cn1nc(-c2ccc(F)cc2)ccc1=O)Nc1ccc(C(=O)NC2CC2)cc1 | 13.1 | -3.6 | 0.4* | -1.4 | 4.6 | 12.4 | 81.2 | -0.1 | 89.0 | -0.2
CNC(=S)N(CCc1cccc(C)c1)Cc1cc2cc(OC)c(OC)cc2[nH]c1=O | -7.1 | 6.0 | 1.7* | 7.3 | 6.7 | 25.6 | 106.2 | -0.1 | 93.5 | 0.2
CCCCNC(=O)C(Cc1ccccc1)NS(=O)(=O)c1ccc2c(c1)c(=O)n(C)c(=O)n2C (centres undefined) | -0.5 | -22.0 | 1.8* | 23.1 | -0.8 | 8.9 | 100.2 | -0.1 | 86.7 | 0.0
Cc1sc2ncnc(NCC3CCCO3)c2c1C (centres undefined) | 23.2 | -6.9 | -0.1 | 10.6 | 10.9 | 16.5 | nt | nt | nt | nt
CCC(=O)Nc1cc2nn(-c3ccc(OC)cc3)nc2cc1C | -77.2 | -103.4 | 0.1 | -52.1 | -104.8 | -65.3 | nt | nt | nt | nt
CC(C)(C)NC(=S)N1CCC2CC1c1cc(-c3ccc4c(c3)OCO4)ccc12 (centres undefined) | 14.8 | -0.6 | nt | 0.6 | 7.7 | -0.7 | nt | nt | nt | nt
O=C1C(Cc2ccccc2)Nc2ncnc(N3CCN(c4ccccc4)CC3)c2N1Cc1ccc(Cl)cc1 (centres undefined) | -6.1 | 3.7 | 103.9* | -2.2 | -9.2 | -10.8 | 104.5 | 108.6* | 100.7 | 88.6*
Cc1nc(S(=O)(=O)Cc2ccc(Cl)cc2)nc2c1CCC2 | 16.6 | -28.6 | 1.9* | -13.6 | 5.4 | -20.6 | 104.7 | 0.0 | 99.6 | 0.0
Cc1ccc(C(=O)NN=CC(=O)c2ccccc2)c(C)c1 | -141.7 | -101.9 | 0.1 | -46.3 | -119.0 | -56.4 | nt | nt | nt | nt
O=C1Nc2cc(C(=O)N3CCOCC3)ccc2SC1N1CCOCC1 (centres undefined) | -11.4 | -3.6 | 18.8* | -8.1 | 10.5 | 5.7 | 95.3 | -0.3 | 107.8 | 0.1
Cc1ccc2cc(CN(CC3CCCO3)C(=O)C(C)C)c(=O)[nH]c2c1 (centres undefined) | 7.1 | -2.6 | -0.1 | 11.8 | 2.2 | -19.5 | nt | nt | nt | nt
CC[N+](C)(C)CC/C=C1/c2ccccc2Sc2ccc(Cl)cc21 | 0.4 | 4.3 | 0.1 | 10.8 | 4.6 | -4.0 | 100.0 | -0.2 | 102.2 | 0.0
CCOC(=O)C1=CCN(S(=O)(=O)c2ccccc2Cl)C1c1ccc(Cl)cc1 (centres undefined) | nt | nt | nt | 11.9 | nt | -11.4 | nt | nt | nt | nt
COc1ccc(/C=C2\SC(=O)N(CCC(=O)Nc3ccccc3)C2=O)cc1OC | -4.6 | -5.8 | 7.6* | -2.0 | -16.2 | -0.6 | 97.0 | 0.0 | 97.2 | 0.4
COC(=O)c1ccccc1S(=O)(=O)NNC(=O)c1nn(C)c(=O)c2ccccc12 | 2.2 | -15.5 | -0.4 | 8.3 | 9.1 | 9.1 | nt | nt | nt | nt
CCN1CCN(S(=O)(=O)c2ccc(-c3cc(C)no3)s2)CC1 | 13.6 | 9.1 | 0.1 | 24.5 | 11.9 | 3.2 | nt | nt | nt | nt
Cc1ccccc1OCCn1cc(C(=O)O)c2ccccc21 | 3.5 | -93.1 | -0.1 | -5.6 | 9.4 | -17.7 | nt | nt | nt | nt
CC(C)(C)OC(=O)NCc1ccc(NC(=O)c2nc[nH]c2C(=O)NCCCCCCNC(=O)c2[nH]cnc2C(=O)Nc2ccc(CNC(=O)OC(C)(C)C)cc2)cc1 | 1.2 | -6.3 | 1.8* | 18.7 | -21.4 | -6.9 | 105.6 | 0.9 | 122.6 | 2.5
SMILES | LRH-1 inv ag | NCOA1 inh | Efflux pump mplx | COUP-TFII inh | NCOA3 inh | SRC2 inh | Yeast cmpd fluor | Mdr1 pump inh | Cdr2 pump inh | Cdr1 pump inh
O=C(CN1C(=O)c2ccccc2S1(=O)=O)Nc1ccon1 | -6.1 | 3.7 | 1.1* | 1.7 | -14.7 | -14.1 | 100.2 | -0.1 | 105.7 | 0.0
Cc1ccccc1OCC(=O)Nc1nnc(-c2ccco2)s1 | -2.8 | -18.0 | 0.0 | 19.5 | 25.4 | -18.9 | 103.0 | 0.0 | 101.8 | 0.0
CSCCC(NC(=O)c1ccccc1Cl)C(=O)N1CCC1 (centres undefined) | 13.1 | -12.1 | 0.0 | 2.4 | 5.8 | -0.2 | nt | nt | nt | nt
Cc1cc(NC(=O)CN2C(=O)c3ccccc3S2(=O)=O)no1 | 10.9 | -14.8 | -0.2 | -19.2 | 7.7 | 19.8 | nt | nt | nt | nt
CCCOc1ncnc2c1[nH]c1ccc(OC)cc12 | -159.6 | -93.4 | 0.0 | -9.4 | -63.5 | -23.9 | nt | nt | nt | nt
COc1ccc(C(=O)Cc2nnc(C)s2)c(OC)c1 | -41.4 | -19.8 | 8.0* | -10.9 | -20.6 | -3.0 | 99.0 | -0.1 | 102.9 | -0.1
O=C(CSc1nc2nn(-c3ccccc3)c(=O)c-2c2n1CCCCC2)c1ccc(O)c(O)c1 | -30.9 | 2.9 | -0.3 | nt | -14.5 | nt | nt | nt | nt | nt
CSc1nc(C)cc(-n2cc(F)c(=O)[nH]c2=O)n1 | -1.1 | -3.9 | -0.1 | 13.5 | -9.0 | 4.0 | nt | nt | nt | nt
